Hit rate of the full screen: of about 21,000 compounds, fewer than 10 were called active.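 How the source made its calls: active means inhibition above 50% at the 20 µM single-dose screen; inactive means the rest.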 These entries were drawn from the full list.
The compounds below were run against Alkaline phosphatase, tissue-nonspecific isozyme (Homo sapiens) (UniProt P05186) (assay: blockers of alkaline phosphatase TNAP activity – biochemical, colorimetric, phosphate release readout, primary screen (AID 614)). Conditions: purified TNAP, pNPP, malachite green phosphate absorbance; at 20 µM; stronger effect = higher value.
Chain of Alkaline phosphatase, tissue-nonspecific isozyme (Homo sapiens) (P05186 whole entry, looked up): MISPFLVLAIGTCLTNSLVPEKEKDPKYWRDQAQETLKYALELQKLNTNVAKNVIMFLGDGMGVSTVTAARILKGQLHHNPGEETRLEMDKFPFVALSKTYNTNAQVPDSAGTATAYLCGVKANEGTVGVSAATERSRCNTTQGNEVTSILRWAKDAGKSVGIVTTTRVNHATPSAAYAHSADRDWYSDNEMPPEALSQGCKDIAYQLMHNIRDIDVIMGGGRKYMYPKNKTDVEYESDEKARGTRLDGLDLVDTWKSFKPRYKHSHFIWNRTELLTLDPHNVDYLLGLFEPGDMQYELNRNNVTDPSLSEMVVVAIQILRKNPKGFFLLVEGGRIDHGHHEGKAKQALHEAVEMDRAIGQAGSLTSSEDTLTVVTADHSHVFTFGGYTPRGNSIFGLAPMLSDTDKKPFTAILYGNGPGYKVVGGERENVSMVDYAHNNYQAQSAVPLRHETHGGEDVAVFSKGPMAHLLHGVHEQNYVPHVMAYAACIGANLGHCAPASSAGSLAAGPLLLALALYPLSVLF

inhibition, inactive:
C=CCNc1nnc(C)c2ccccc12 15.4%
COCCNC(=O)C(C#N)c1nc2ccccc2nc1N1CCN(Cc2ccc3c(c2)OCO3)CC1 (centres undefined) 8.2%
CC1COC2C(O1)N(S(C)(=O)=O)CCN2S(C)(=O)=O (centres undefined) 3.4%
CCn1cc(C(=O)NCc2ccc(OC)cc2OC)c(=O)c2ccc(C)nc21 9.9%
Cc1cccc(NC(=O)c2ccccc2NC(=O)C(C)(C)C)n1 0.8%
Cc1cc(C)cc(NC(=O)N2CCC(NC(=O)c3ccc(F)cc3)CC2)c1 7.3%
CSc1nsc(SC)c1NC(=O)OC1CCCCC1 0%
COCc1nc2ccccc2n1Cc1ccccc1Br 1.7%
c1nnc2c3c4c(sc3ncn12)CCC4 9.7%
Cc1cc(Cl)c(S(=O)(=O)NCc2cccnc2)cc1OCC(N)=O 5.5%
O=C(O)c1ccc(NS(=O)(=O)c2cccc3nsnc23)cc1 11.8%
Cn1c(=O)[nH]c(=O)c2c1nc(Br)n2CCCCSc1nc2ccccc2o1 1.3%
CCOC(=O)c1sc(NC(=O)CSc2nnc(-c3ccco3)o2)c(C(=O)OCC)c1C 7.3%
Cc1nc(N2CCCC2C(=O)O)c2oc3ccccc3c2n1 (centres undefined) 10.7%
Cc1nc(NCCN)c(C#N)c2c1COC(C)(C)C2 5.7%
O=S(=O)(NCc1ccccn1)c1ccc(F)cc1 9.6%
CCN(CC)C(=O)CSc1nnc(-c2cnccn2)n1-c1ccc(C)cc1 2.9%
Cc1ccc(S(=O)(=O)Nc2ccccc2CNc2c(C)n(C)n(-c3ccccc3)c2=O)cc1 12.4%
CCC1CCCCN1C(=O)Nc1cccc(NC(=O)N2CCCCC2CC)c1 (centres undefined) 6.5%
Cc1ccc2nc(-c3ccccc3)cc(C(=O)O)c2c1 2.9%
COc1ccc(Cl)cc1NC(=O)C1CC(=O)N(c2ccc(F)cc2)C1 (centres undefined) 4.2%
CCOC(=O)Cn1c(SC)nc2sc3c(c2c1=O)CC(C)(C)OC3 11.5%
CCOC(=O)CCc1c(C)c2ccc(OCc3nn[nH]n3)c(C)c2oc1=O -5.8%
Cc1noc(C)c1CSc1nnc2ccc3ccccc3n12 12.2%
COc1ccc(CCn2c(-c3ccco3)nc3nc4ccccc4nc32)cc1OC 1.5%
Cc1cccc2cc(CN(Cc3ccc4c(c3)OCO4)Cc3nnnn3C3CCCC3)c(=O)[nH]c12 15%
COc1cc(C(=O)N(Cc2ccc(N(C)C)cc2)C2CCS(=O)(=O)C2)cc(OC)c1OC (centres undefined) 8%
CCOC(=O)CC1=CC(=O)Nc2ccccc2N1 2.4%
Cc1cc(C)cc(OCc2nnc(SCC(=O)OC3CCCCC3)o2)c1 -4.5%
COC(=O)c1nc(NC(=O)c2ccc(Cl)cc2)n[nH]1 1.5%
CCC1SC2=NCCN2C1(O)c1ccc(Cl)cc1 (centres undefined) 3.8%
CCSc1nc(=S)n(CC)c(C)c1C(C)=O 5.7%
Cc1ccc2nc(NC3=NCN(CCc4ccccc4)CN3)nc(C)c2c1 10.4%
O=C(CN(c1ccc2c(c1)OCCO2)S(=O)(=O)c1ccccc1)Nc1ccc2c(c1)OCO2 5.3%
O=S(=O)(NCC1CCCO1)c1ccc2ccccc2c1 (centres undefined) 8.8%
CCn1c(SCC(=O)Nc2nc3ccc(OC)cc3s2)nnc1-c1ccoc1C 1.9%
CSCC[C@H](NC(=O)NCc1cccs1)C(=O)O -0.1%
COC(=O)c1ccc(CSc2nncn2C)cc1 11%
COc1cccc(N(CC(=O)Nc2cccc(F)c2)S(C)(=O)=O)c1 0.7%
CCOP1(=O)C=C(C(C)(C)C)OC1c1ccc(F)cc1 (centres undefined) -0.2%
CCN1CCN(C(=O)c2ccccc2N(C)S(=O)(=O)c2ccc(C)cc2)CC1 11.4%
Nn1c(SCC(=O)NC(=O)NC2CCCC2)nnc1-c1ccccc1F 15.5%
CCCn1c(SCC(=O)c2ccc3c(c2)OCCO3)nnc1C(C)C 11.4%
O=C(Nc1cccc2c1CCCC2)C1CCN(C(=O)NC2CCCCC2)CC1 15.2%
COc1ccc2c(c1)C(C)=CC(C)(C)N2C(=O)CNCc1ccc2c(c1)OCO2 6.2%
COc1ccc(NS(=O)(=O)c2ccc(NC(=O)C(C)(C(F)(F)F)C(F)(F)F)cc2)nn1 3.4%
Cc1ccc(C(=O)CS(C)(=O)=O)cc1 -1.2%
Clc1ccc(CSc2nnc([C@@H]3CCCN3)o2)cc1 13%
COC(=O)C1C(=O)CC(C)(O)C(C(=O)OC)C1c1ccc2c(c1)OCO2 (centres undefined) 9.9%
CN(C)Cc1c(C#N)c2ccccc2n1C -22.9%
C=CCn1c(CC(=O)Nc2cccc(OC)c2)nnc1SCC(=O)NC1CCCCC1 -6.2%
Cc1cc(Br)ccc1NC(=O)C1CCCO1 (centres undefined) 0%
Cc1ccc(C(=O)CSc2nc3ccccc3c(=O)n2N)o1 6%
CCCCC(CCC(=O)Nc1ccc(C(=O)OCC)cc1)C(=O)O (centres undefined) 6%
Fc1cnc(N2CCOCC2)nc1NCc1ccccc1 -0.4%
CCOC(=O)CN(C(=O)CN1CCOCC1)c1ccc(Br)cc1 -1.5%
O=C(O)COc1nsnc1N1CCOCC1 10.4%
O=C1CCC(C(=O)Nc2ccc(OC(F)F)cc2)N1 (centres undefined) 21.3%
Cc1cccc(Cn2c(N3CCN(c4ccccc4)CC3)nc3c2c(=O)n(C)c(=O)n3C)c1 8.8%
O=C1CC(N2CCN(C(c3ccccc3)c3ccccc3)CC2)C(=O)N1 (centres undefined) 7.9%
COC(=O)c1ccc(N(CC(=O)NC2CCCC2)C(=O)CNC(=O)c2ccco2)cc1 0%
Cc1ccc(C)c(NC(=O)C2CCCN2C(=O)OC(C)(C)C)c1 (centres undefined) -3.4%
O=C(NCc1ccc(Cl)cc1)c1cc2c(nc3sccn32)s1 12.4%
CN(C)CCCNc1c2c(c(C#N)c3nc4ccccc4n13)CCC2 0%
Cc1c(C(=O)OCc2cc(=O)n3cc(Br)ccc3n2)oc2ccccc12 -2.2%
Cc1ccc(Oc2ccc(N)cc2)cc1 15%
Cc1cc(N2CCCC2)n2nc(C)c(-c3ccccc3)c2n1 8.2%
CC(C)C1Cc2c(sc3c2c(=O)n(-c2ccccc2)c2nncn32)CO1 (centres undefined) 10.1%
COC(=O)c1cc(OC)c(OC)cc1NC(=O)C1CCCO1 (centres undefined) 6%
CC(=O)N1CCN(C(=O)Nc2cccc(C(F)(F)F)c2)CC1 -0.7%
CCCC(=O)Nc1ccc2c(c1)nc1n2CCSC1 3.5%
O=C(CSc1nnc(-c2ccoc2)o1)N1CCOCC1 -1.3%
c1cnc(NC2C3CC4CC(C3)CC2C4)nc1 (centres undefined) 3.8%
N#CC(C(N)=O)=C1CCC2(CC1)OCCCCO2 13.2%
Cc1ccc(S(=O)(=O)N2CCC(N3CCCCCC3)CC2)cc1 7%
COc1ccc(-c2nnc(SCC(=O)c3ccco3)n2-c2ccccc2)cc1 2.3%
O=C(c1cccc(S(=O)(=O)N2CCOCC2)c1)N1CCOCC1 6.8%
CCc1ccc(N2CC(C(=O)NC3=NCCS3)CC2=O)cc1 (centres undefined) -4.1%
COC(=O)[C@H](Cc1ccccc1)NC(=O)N1CC(C)OC(C)C1 (some centres undefined) 6.7%
CC(C)OCCCNc1nc2c(c(=O)n(Cc3ccccc3F)c(=O)n2C)n1C 11.4%
N#Cc1c2c(c(-c3ccccc3)[nH]c1=O)CCCC2 9.6%
Cc1ccc(C(C(=O)NC2CCCC2)N(Cc2ccco2)C(=O)CCC(=O)Nc2ccccn2)cc1 (centres undefined) 7.3%
COc1c(O)cccc1-c1nnn(CCC(=O)OCC(=O)c2ccccc2)n1 2.2%
O=C(O)c1cscn1 4.2%
O=C(CSc1nnc(-c2ccccn2)n1-c1ccccc1)Nc1ccc2c(c1)OCO2 3.6%
COc1ccc(C(=O)Nc2ccc(S(=O)(=O)Nc3onc(C)c3C)cc2)cc1OC 0.4%
CCOC(=O)C1=C(C)NC(=O)N(C(C)=O)C1c1ccc(Cl)cc1 (centres undefined) 10%
O=C(NCCSc1ccccc1)c1ccco1 13.2%
CCc1nc2ccccc2n(CCOCCOCCn2c(=O)c(CC)nc3ccccc32)c1=O 8.8%
COc1cccc(N(CC(=O)Nc2cccc(N(C)S(C)(=O)=O)c2)S(C)(=O)=O)c1 0%
CS(=O)(=O)N1CCN(C(=O)c2cc3ccccc3oc2=O)CC1 11.1%
COc1ccc(CNC(=O)c2c(C)cc(=O)oc2C)cc1OC 11.6%
COc1ccc(-n2c(SCC(=O)OC(C)C)nnc2-c2ccccn2)cc1 7.8%
CCN(CC)S(=O)(=O)c1cccc(C(=O)Nc2ccccc2)c1 3.8%
Cc1cc(C)nc(SCc2nnc(SCC(=O)OC3CCCCC3)o2)n1 2.9%
CNC(=O)c1nnn(-c2ccccc2)c1C(=O)NC 6.4%
COC(=O)c1ccc(NC(=O)CSc2nnc(CNc3ccc(OC)cc3)n2C)cc1 -7.8%
CCc1nc2oc3ccccc3c(=O)c2c(=O)n1Cc1ccc(OC)cc1 6.6%
CCOC(=O)c1cc2cc(C)ccc2[nH]1 -8.6%
